Source: PubChem BioAssay (National Center for Advancing Translational Sciences (NCATS))
Rows were chosen to be rich in hits. Some 0.43% of all compounds tested hit in one or more screens of this group.
aGlu spleen mod – qHTS Assay for Inhibitors and Activators of Human alpha-Glucosidase From Spleen Homogenate | hit rate 0.006% among 240,000 | AID 2112, 2009 | human spleen homogenate, 4-MU-alpha-glucoside fluorescence | Lysosomal alpha-glucosidase (Homo sapiens), P10253 | Potency, µM (series often up to 79.9 µM), usual class: inhibitors
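Human spleen homogenate (1 ug) with 4-methylumbelliferyl-alpha-D-glucopyranoside (1 mM final) in 50 mM citrate/phosphate pH 5.0, 0.01% Tween-20; 40 min at 37 C. Stopped at pH 10; 4-MU fluorescence Ex 365/Em 440 nm; AC50 by Hill fit.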
N370S GC – qHTS Assay for Inhibitors and Activators of N370S glucocerebrosidase as a Potential Chaperone Treatment of Gaucher Disease | hit rate 0.092% among 330,000 | N370S GC spleen homogenate, 4MU-glucoside fluorescence | Potency, µM (doses to about 59.4 µM), usual class: inhibitors | Lysosomal acid glucosylceramidase (Homo sapiens), P04062 | AID 2101, 2009
GAA inhib – qHTS Assay for Inhibitors of Human alpha-Glucosidase as a Potential Chaperone Treatment of Pompe Disease; Potency, µM (top dose mostly 76.9 µM), actives largely listed as inhibitors; AID 1466, 2008; purified human GAA, 4-MU-alpha-glucoside fluorescence; hit rate 0.005% among 200,000
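Activity normalized between no-enzyme (basal) and enzyme-only wells. Conditions: 4 nM human enzyme, 400 uM fluorogenic substrate, citrate/phosphate pH 5.0 with Tween-20, 20 min room temperature, compounds up to 77 uM.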
GLA inh pH 4.5 – qHTS Assay for Inhibitors of Human alpha-Galactosidase at pH 4.5; Alpha-galactosidase A (Homo sapiens), P06280; 230,000 tested, under 10 active; purified enzyme, 4-MU-alpha-Gal fluorescence, pH 4.5; activity change, negative = inhibition, % at 105 µM
GAA glycogen – qHTS Assay for Inhibitors and Activators of Human alpha-Glucosidase Cleavage of Glycogen | Lysosomal alpha-glucosidase (Homo sapiens), P10253 | recombinant GAA, glycogen substrate, Amplex Red glucose oxidase fluorescence | Potency, µM (highest dose often 76.4 µM), actives largely listed as inhibitors | hit rate 0.38% among 300,000 | AID 2100, 2009;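 further: the screen sought inhibitors and activators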
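Recombinant enzyme (4 nM final) with compounds titrated up to 77 uM and bovine liver glycogen (30 ug) in citrate pH 5.0, 0.01% Tween-20, 37 C 40 min. Released glucose detected by Amplex Red/glucose oxidase (Ex 573/Em 610); AC50 from Hill fits.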
aGal spleen mod – qHTS Assay for Inhibitors and Activators of Human alpha-Galactosidase From Spleen Homogenate; Alpha-galactosidase A (Homo sapiens), P06280; human spleen homogenate, 4MU-alpha-Gal fluorescence, 40 min; Potency, µM (series often up to 80 µM), usual class: inhibitors; hit rate 0.008% among 240,000; AID 2107, 2009
Target sequence (P06280 32-429 limits assumed): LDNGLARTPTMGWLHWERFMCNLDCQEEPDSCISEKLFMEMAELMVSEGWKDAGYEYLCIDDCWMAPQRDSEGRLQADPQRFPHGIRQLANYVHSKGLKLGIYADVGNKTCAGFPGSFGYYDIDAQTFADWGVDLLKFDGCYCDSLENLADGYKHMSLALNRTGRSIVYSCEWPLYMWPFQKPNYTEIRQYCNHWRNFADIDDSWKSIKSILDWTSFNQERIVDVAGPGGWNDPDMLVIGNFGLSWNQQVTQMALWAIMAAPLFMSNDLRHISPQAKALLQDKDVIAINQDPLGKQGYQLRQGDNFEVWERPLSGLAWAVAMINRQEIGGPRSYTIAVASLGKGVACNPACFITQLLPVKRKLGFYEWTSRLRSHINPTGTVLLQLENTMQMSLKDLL
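Human spleen homogenate (1 ug) was the enzyme source, with 4-methylumbelliferyl-alpha-D-galactopyranoside (1 mM final) in pH 5.0 citrate buffer with 0.01% Tween-20. Compounds were titrated; after 40 min at 37C, NaOH/glycine stop, 4-MU fluorescence read; AC50 from Hill fits.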
Numbers stand for hits; i = inactive; ? = inconclusive; nt = no result shown; [ ] = dose if it differs, or a comment. The call rests on the fitted dose curve; in most records, active means well fitted curve in the direction sought with a large enough effect; inconclusive means small, poorly fitted or top-dose-only effect, or another doubt; inactive means no such curve, though single readings can be large; an effect the other way counts as inactive or inconclusive.

SMILES | aGlu spleen mod | N370S GC | GAA inhib | GLA inh pH 4.5 | GAA glycogen | aGal spleen mod
Cc1cccc(C=Nc2ccc3c4c(cccc24)CC3)c1O | i | i | i | i | 14.1µM | i
COc1ccc(N/C=C2/Sc3ccccc3NC2=O)cc1 | i | i | i | i | 19.8µM | i
Cc1cc(O)ccc1Nc1nc(-c2cccs2)cs1 | i | i | i | i | 31.6µM | i
COc1cccc(-c2nc(NCc3ccccc3)c3ccccc3n2)c1 | i | i | nt | nt | nt | i
Cc1nn(-c2ccccc2)c2[nH]c(=O)c(CNc3ccc(N4CCOCC4)cc3)cc12 | i | i | i | i | 20µM | i
CCOCC | i | i | nt | nt | nt | i
O=Cc1c(NCc2ccco2)nc2ccccn2c1=O | i | i | i | i | i | i
Cc1nnsc1C(=O)NNS(=O)(=O)c1ccccc1 | i | i | i | i | 28µM | i
COC(=O)c1cc(NCc2ccccc2F)ccc1N1CCOCC1 | i | i | i | i | ? | i
O=c1c(O[C@@H]2O[C@H](CO)[C@H](O)[C@H](O)[C@H]2O)c(-c2ccc(O)c(O)c2)oc2cc(O)cc(O)c12 | ? | ? | i[15.4 µM] | i | 6.31µM | ?
COc1cc(/C=N/Nc2nc3ccccc3[nH]2)ccc1O | i | i | i | i | 22µM | i
Cc1ccc(Nc2cc(C)nc(-c3ccccc3)n2)cc1 | nt | 3.16µM | nt | nt | i | nt
CC[C@H](C)[C@H](NC(=O)[C@H](CCC(=O)O)NC(=O)[C@H](CC(N)=O)NC(=O)[C@@H](N)[C@@H](C)O)C(=O)N[C@H](C(=O)N[C@@H](CCC(=O)O)C(=O)N[C@@H](CCC(=O)O)C(=O)N[C@@H](CCC(N)=O)C(=O)N[C@@H](Cc1ccc(O)cc1)C(=O)N[C@H](C(=O)N1CCC[C@H]1C(=O)N[C@@H](CCC(N)=O)C(=O)N[C@@H](CO)C(=O)N[C@@H](CC(C)C)C(=O)N[C@@H](C)C(=O)N[C@H](C(=O)N[C@@H](CC(C)C)C(=O)N[C@@H](CCC(=O)O)C(=O)N[C@@H](CO)C(=O)N[C@H](C(=O)N[C@@H](Cc1ccccc1)C(=O)N[C@@H](CCC(N)=O)C(=O)N[C@@H](CCC(=O)O)C(=O)N[C@@H](CC(C)C)C(=O)NCC(=O)N[C@@H](CCCCN)C(=O)N[C@@H](CC(C)C)C(=O)N[C@H](C(=O)NCC(=O)N1CCC[C@H]1C(=O)N[C@@H](CC(N)=O)C(=O)N[C@@H](CO)C(=O)N[C@@H](CCC(N)=O)C(=O)O)[C@@H](C)O)C(C)C)[C@@H](C)O)[C@@H](C)O)C(C)C | i | i | nt | nt | nt | i
Cc1cccc(Cn2c(C)c(C)c3cc(C(=O)NCCN4CCOCC4)ccc32)c1 | nt | ? | nt | nt | i | nt
O=C1Nc2ccccc2N(O)N1c1ccc(Cl)cc1 | i | i | i | i | i | i
COc1ccccc1CNC(=O)Nc1cccs1 | i | i | i | i | 28µM | i
Cc1ccc(CNc2nc3c([nH]2)c(=O)n(C)c(=O)n3C)cc1 | i | i | i | i | i | i
CC(C)(C)OC(=O)NS(=O)(=O)NCc1ccco1 | i | i | nt | nt | nt | i
C/C=C1\CC2C=CC1C2 (stereo unspecified) | i | i | nt | nt | nt | i
Oc1[nH]c2ccccc2c1C=Nc1ccc2c(c1)OCCO2 | i | i | i | i | 31.6µM | i
